Compounds with a hit are over-represented: about 2.2% of the library has one in this group of screens.
MITF TRPM1 inh = inhibitors of MITF-dependent TRPM1 promoter reporter, primary screen, cell-based, SK-MEL-5, single point, luciferase | SK-MEL-5 TRPM1 promoter luciferase, 24 h | inhibition, % at 12.5 µM | 330,000 compounds, 0.83% hits;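 active = mean inhibition across replicates of 60% or more, whatever share of single replicates reaches that level; inconclusive = some that reach 60%, reason not given; inactive = mean inhibition across replicates below 60%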
LGR2 inh = inhibitors of bursicon-induced LGR2 CRE-luciferase signal, primary screen, cell-based, HEK293, CRE-luciferase reporter, bursicon stimulation. AID 720647, 2013. bursicon-stimulated, 4 h. 380,000 compounds, 0.35% hits. inhibition, % at 9.99 µM;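 active = drop in luminescence signal, shown as inhibition above about 50% in the replicate tests, limit read from the data, passing the limit was not always enough; inconclusive = probably only some replicates passing the limit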;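 note: agonist challenge used bursicon conditioned medium at about half maximal strength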
Shn3 3UTR inh = reduction of Shn3 3'UTR firefly luciferase signal, primary screen, Schnurri-3 inhibitor project, cell-based, Clone20 osteoblasts, set 2. Clone20 osteoblast Shn3 3'UTR firefly luciferase, 24 h. inhibition, % at 12.5 µM. 360,000 compounds, 0.52% hits. AID 588674, 2011;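 active = mean inhibition of at least 75% with every replicate also reaching 75%; inconclusive = mean inhibition at least 75% but some replicate below; inactive = mean inhibition below 75%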;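 note: 0% = median of neutral control wells and 100% = pilot-screen positive control compound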
EWS-Fli inh = EWS/Fli-driven NR0B1 reporter inhibitors, primary screen, A673 cells, NR0B1 luciferase, luminescence, MLPCN library. viability-normalised. inhibition, % at 12.6 µM. 350,000 compounds, 0.67% hits. AID 651661, 2012;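 active = mean inhibition of at least 50% after viability correction, with every replicate also passing that limit; inconclusive = mean reaches 50% but only one of two replicates passes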;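 note: firefly luciferase signal divided by Alamar Blue viability fluorescence both relative to DMSO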
PAX8 reporter = inhibitors of PAX8-driven TPO luciferase reporter, primary screen, RMG-I cells, single concentration; SteadyGlo, 24 h; inhibition, % at 12.6 µM; 360,000 compounds, 1.2% hits;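 active = mean replicate inhibition at least 60% with every replicate also reaching 60%; inconclusive = only one of the two criteria is met; inactive = mean below 60% and not all replicates reaching 60%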;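 note: luciferase light reporting Pax8 driven TPO promoter activity; plate controls were median of neutral control wells for no effect and mitoxantrone controls for full effect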
LMP1 NFkB inh = EBV LMP1-driven NF-kappaB luciferase reporter inhibitors, primary screen, cell-based, luminescence, single point. LMP1-induced NF-kappaB luciferase reporter cells. inhibition, % at 12.5 µM. 350,000 compounds, 0.69% hits. AID 504558, 2011; in the data active = inhibition above about 41%; inconclusive = no clear call, values can overlap the other calls;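 note: 0% = neutral control wells and 100% = reference inhibitor control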
DNA binding = DNA binders by acridine orange displacement, dose response, counter-screen for EWS/Fli inhibitor project, biochemical, fluorescence polarization, cherry-pick; shares compounds with EWS-Fli inh; salmon sperm DNA acridine orange fluorescence polarization; AC35, µM (doses to about 68 µM), for inactives: at the highest dose activity change, negative = DNA binding; 640 compounds, 2% hits;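 active = fitted curve reaches a 35% signal fall AC35 below twice the sample's top valid tested dose, actives reach about 48 µM in these data; inactive = the rest, including activity in the rising direction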;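 note: lower polarization ratio signals compound binding to DNA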
* marks the source's active call; other numbers are inactive results; ? = inconclusive; . = no result shown.

SMILES | MITF TRPM1 inh | LGR2 inh | Shn3 3UTR inh | EWS-Fli inh | PAX8 reporter | LMP1 NFkB inh | DNA binding
COC(=O)c1cccc(NC(=O)NC(=O)c2ccc(Cl)cc2)c1 | 39 | -6 | -20 | 87* | -21 | 25 | -7%
Clc1ccc(Nc2nnc(-c3ccc4c(c3)OCO4)o2)cc1 | . | -50 | . | -95 | -108 | . | .
COc1cc(OC)cc(-c2cc3nc(C)c(CCC(=O)NCc4ccccc4)c(C)n3n2)c1 | 30 | -12 | 66 | 57* | 18 | 29 | -9%
CCOC(=O)C(C)Sc1nnc(-c2c[nH]c3ccccc23)n1C (configuration not stated) | 7 | . | -8 | -4 | 0 | 2 | .
O=C(C[C@H]1CC[C@H]2[C@@H](COC[C@@H](O)CN2S(=O)(=O)c2cccc(Cl)c2)O1)Nc1ccccc1 | . | 3 | . | -2 | -8 | . | .
O=C(Cc1ccccc1)N1CCNCC1 | 14 | -4 | 12 | 3 | -4 | -2 | .
COc1cc(SC)ccc1C(=O)Nc1ccc(C)cc1 | -16 | . | -124 | -37 | -88 | -69 | .
COc1ccc(/C=C(/C(=O)c2cccs2)N2C=CC=CC2=C(C#N)C#N)cc1 | 46 | . | 67 | 79* | -8 | 0 | 2%
C=C1C(=O)OC2C1CCC(C)C1C=CC(=O)C12C (configuration not stated) | 69* | 0 | 58 | 56* | 75* | -82 | 7%
C[C@@H]1CN([C@@H](C)CO)C(=O)c2cc(-c3ccccc3)cnc2O[C@@H]1CN(C)C(=O)Cc1ccccc1 | . | 4 | . | -8 | . | . | .
Cc1ccc(/C=C/C(=O)N2CCN(S(=O)(=O)c3c(C)c(C)cc(C)c3C)CC2)o1 | 12 | 7 | 4 | 85* | 15 | 3 | 0%
COc1cccc(/C=C2\SC(=S)N(CCCC(=O)Nc3cc(C)on3)C2=O)c1 | -9 | 4 | 20 | 49 | . | -2 | .
CN(C)CC(=O)N[C@H]1C=C[C@@H](CC(=O)O)O[C@@H]1CO | . | -2 | . | -2 | . | . | .
O=C(C[C@H]1C[C@H]2c3cc(NS(=O)(=O)c4ccc(F)cc4)ccc3O[C@H]2[C@@H](CO)O1)NCc1ccc(Oc2ccccc2)cc1 | . | 3 | . | 34 | 59 | . | .
CCc1ccc(Cn2ncc3c(C(=O)O)cc(C)nc32)cc1 | -9 | -12 | -5 | 75* | -5 | 3 | 10%
CCc1ccc(/C=C2\SC(=S)N(CCC(=O)Nc3cc(C)on3)C2=O)cc1 | 39 | 2 | 0 | 63* | 7 | 6 | 1%
CCCN1C[C@@H](C)[C@@H](OC)CN(C)C(=O)c2cc(NC(=O)COC)ccc2OC[C@@H]1C | . | 10 | . | 0 | -15 | . | .
Cc1ccc(Cn2cc(SCC(=O)Nc3nccs3)c3ccccc32)cc1 | . | -19 | -23 | -51 | -73 | -27 | .
C[C@@H]1CN([C@H](C)CO)C(=O)c2cc(NC(=O)Nc3ccccc3)ccc2O[C@@H]1CN(C)Cc1ccc(C(=O)Nc2ccccc2N)cc1 | . | 4 | . | 55* | -12 | . | -11%
O=c1oc2cc(O)ccc2s1 | -11 | . | 0 | 60* | -8 | 13 | -3%
CCOC(=O)/C=c1/s/c(=C/c2ccc3cc(OC)ccc3c2)c(=O)n1CC(=O)NCc1ccc2c(c1)OCO2 | -2 | -3 | 31 | -11 | -12 | 1 | .
Cc1noc(C)c1NC(=O)Nc1cccc2c1O[C@@H](CN(C)CC1CCCCC1)[C@@H](C)CN([C@H](C)CO)C2=O | . | -29 | . | 9 | -11 | . | .
C[C@@H]1CN([C@@H](C)CO)C(=O)c2cccc(NC(=O)CCCCCC(=O)Nc3ccccc3N)c2O[C@@H]1CN(C)Cc1ccc(Oc2ccccc2)cc1 | . | -32 | . | 53* | 26 | . | -4%
COc1cc(-c2nnc(COC(=O)C3c4ccccc4Oc4ccccc43)o2)cc(OC)c1OC | -14 | . | 5 | . | . | -4 | .
Cc1nc(N)nc(N)c1-c1ccc(Cl)c(Cl)c1 | 38 | 17 | 69 | 53* | 54 | 20 | -6%
SMILES | MITF TRPM1 inh | LGR2 inh | Shn3 3UTR inh | EWS-Fli inh | PAX8 reporter | LMP1 NFkB inh | DNA binding
CSCCOC(=O)C1=C(C)NC(=O)NC1c1ccc2c(c1)OCO2 (configuration not stated) | -7 | -3 | 8 | 13 | 17 | 2 | .
COc1ccc2oc(-c3ccccc3)cc(=O)c2c1 | . | 64* | 7 | 60* | . | . | -4%
Cc1nc(N2CCN(C(=O)c3ccco3)CC2)c2c3c(sc2n1)CCCC3 | 3 | . | 24 | . | . | 7 | .
CCCCCCCCCCCCCCCCCCNc1ccn(C2OC(COP(=O)(O)OCC3OC(n4cc(F)c(=O)[nH]c4=O)CC3O)C(O)C2O)c(=O)n1 (configuration not stated) | -3 | . | 42 | 61* | 18 | 23 | -6%
COc1ccc2cc(C(N)=O)/c(=N\NC(=O)c3ccccc3)oc2c1 | 34 | ? | 23 | 71* | 10 | 46* | -16%
O=C(C[C@H]1CC[C@@H](NC(=O)C2CC2)[C@H](CO)O1)NCCCN1CCOCC1 | . | 3 | . | -4 | -6 | . | .
Cc1c(Cl)cnc(NC(=O)COC(=O)c2ccc3ncsc3c2)c1Cl | 27 | 8 | -15 | 62* | 22 | 13 | -12%
O=C(NC(=O)c1ccccc1)Nc1ccccc1 | -1 | 37 | 8 | 56* | -7 | 22 | -13%
COc1ccc(NC(=O)N2CCCCN3[C@@H](CO)[C@H](c4ccc(C5=CCCCC5)cc4)[C@@H]3C2)cc1 | . | -9 | . | 71* | -12 | . | -2%
O=C(O)COCC(=O)N1CCN(c2cc(C(F)(F)F)nc3ccccc23)CC1 | -3 | -9 | 4 | 2 | 11 | 1 | .
O=C(Cc1ccccn1)N[C@H]1CC[C@@H](CCn2cc(-c3ccccc3)nn2)O[C@H]1CO | . | 12 | . | 6 | 7 | . | .
O=C(Nc1nnc(-c2ccco2)s1)c1ccccc1 | -18 | 24 | -15 | . | . | 8 | .
C[C@H](CO)N1C[C@H](C)[C@H](CN(C)C)Oc2c(NC(=O)Nc3cccc4ccccc34)cccc2C1=O | . | 10 | . | 5 | 0 | . | .
Cc1ccc2oc(/N=C(\N)NC(=O)C(C)(C)C)nc2c1 | 72* | 100* | . | 85* | 29 | 66* | -6%
CC1CC(Nc2ccccc2)c2ccccc2N1C(=O)c1cccnc1 (configuration not stated) | 15 | 10 | 6 | . | . | 9 | .
CC(=O)N1[C@@H]2c3ccc(-c4cccc(F)c4)c(=O)n3C[C@@H]2[C@@H](CO)[C@@H]1C(=O)NCCCN(C)C | . | 14 | . | -3 | -16 | . | .
CC(C)(C)[S@](=O)N1Cc2cc(C(=O)NCC(F)(F)F)nc(-c3cccc(-c4cccc(F)c4)c3)c2[C@@H]1CCO | . | 13 | . | 55* | 48 | . | -2%
O=C(/C=C/c1cc(Br)ccc1O)c1ccco1 | 51 | 27 | 12 | 59* | 13 | 18 | -17%
CCOc1cc2[nH]c(=S)n(Cc3ccc(C(=O)NCCN(CC)CC)cc3)c(=O)c2cc1OCC | 3 | -11 | 5 | 58* | -33 | 0 | 3%
CCCN1[C@H](C(=O)OC)[C@@H](CO)[C@@H]2Cn3c(ccc(-c4cccc(C(=O)N(C)C)c4)c3=O)[C@@H]21 | . | -4 | . | -4 | . | . | .

Screening data from PubChem.
